# In article PMC7826789 (International Journal of Molecular Sciences, 2021):
# Tested on: MAP4K5
# Conditions: Compound Concentration (nM):1000
# 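Further: KINOMEscan scanMAX binding as percent activity remaining versus control; lower means stronger binding.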
row,Compound,Percent Control [%]
1,Cl.O=S1CCN(Cc2ccc(-c3ccc4ncnc(Nc5ccc(OCc6ccccc6)c(F)c5)c4c3)o2)CC1 [GW576924A],100
2,COc1ccc2[nH]c3c4[nH]c5ccc(OC)cc5c4c4c(c3c2c1)C(=O)NC4=O [GW296115X],51
3,COc1cc2ncnc(Nc3ccc4c(cnn4Cc4ccccc4)c3)c2cc1OC.Cl [GW282449A],88
4,COc1cc(C=NNc2ncnc3c2cnn3-c2ccccc2)ccc1O [GW513184X],94
5,COc1ccccc1-c1cc(/C=C2\C(=O)Nc3ncc(Br)cc32)cc(Br)c1O [GW442130X],94
6,CN1CCN(C(=O)c2ccc(NC(=O)Nc3ccc(N(C)c4ccnc(Nc5ccc(CS(C)(=O)=O)cc5)n4)cc3)cc2)CC1.Cl [GW830263A],32
7,O=C1Nc2ccc(C(=O)c3ccco3)cc2C1=Cc1cc(Cl)c(O)c(Cl)c1 [GW406108X],99
8,COc1cc(/C=N/Nc2ncnc3[nH]ncc23)ccc1O [GW578748X],100
9,Cc1cc(O)cc(C)c1/C=C/c1cncc(C(N)=O)c1 [GW435821X],100
10,CCS(=O)(=O)c1ccc(OC)c(Nc2ncc(-c3cccc(F)c3)o2)c1 [GW621970X],100
11,Cl.O=C(Nc1ccc(Oc2ccc3[nH]c(NC(=O)c4ccco4)nc3c2)cc1)Nc1cc(C(F)(F)F)ccc1F [GW683134A],84
12,Nc1ncnc2occ(-c3ccc(NC(=O)Nc4cc(C(F)(F)F)ccc4F)cc3)c12 [GW770249X],11
13,O=C(Nc1n[nH]c2nc(-c3ccc(O)cc3)c(Br)cc12)C1CC1 [SB-725317],100
14,CC1=C(C(=O)Nc2ccc3[nH]ncc3c2)C(c2ccc(Cl)c(Cl)c2)CC(=O)N1 (stereo not shown) [GSK299115A],75
15,NS(=O)(=O)c1ccc(N/N=C2\C(=O)Nc3ccc(Cl)cc32)cc1 [GW280670X],100
16,CC1=C(C(=O)Nc2ccc3[nH]ncc3c2)C(c2ccc3ccccc3c2)CC(=O)N1 (stereo not shown) [GSK270822A],93
17,COc1cccc(-c2c[nH]c3c(N/N=C/c4ccncc4)ncnc23)c1 [GW814408X],68
18,NS(=O)(=O)c1ccc(N/N=C2\C(=O)Nc3ccc(C(=O)NCCc4c[nH]cn4)cc32)cc1 [GW300660X],100
19,CN(C)CCNC(=O)Nc1ccc(N(C)c2ccnc(Nc3ccc(CS(C)(=O)=O)cc3)n2)cc1.Cl [GW830900A],77
20,COc1ccc2cc(-c3c(-c4ccncc4)nc(-c4ccc(S(C)(=O)=O)cc4C)n3C)ccc2c1 [SB-633825],91

row,Compound,Percent Control [%]
1,NS(=O)(=O)c1ccc(N/N=C2\C(=O)Nc3ccc(-c4cnco4)cc32)cc1 [GW276655],84
2,CN(C)c1cc2c(Nc3ccc4c(cnn4Cc4ccccc4)c3)ncnc2cn1 [GW282974X],98
3,COc1ccc2c(-c3ccnc(Nc4cccc(OC(F)(F)F)c4)n3)cnn2n1 [GW810372X],100
4,Cl.O=C(O[C@H]1CN[C@H](C#Cc2cc3ncnc(Nc4ccc5c(cnn5Cc5ccccc5)c4)c3s2)C1)N1CCOCC1 [GSK200398A],92
5,CCS(=O)(=O)c1ccc(OC)c(Nc2ncc(-c3cccc(OC)c3)o2)c1 [GW580509X],100
6,CCc1ccc(Oc2nccc(-c3c(-c4ccc(F)cc4)ncn3C3CCNCC3)n2)cc1 [SB-242719],53
7,NS(=O)(=O)c1ccc(N/N=C2\C(=O)Nc3ccc(C(=O)NCc4ccncc4)cc32)cc1 [GW300657X],96
8,COc1ccc(COc2ccc(Cc3cnc(N)nc3N)cc2OC)cc1 [GW632580X],99
9,NS(=O)(=O)c1ccc(Nc2ncc(-c3ccccc3)o2)cc1 [GW572399X],100
10,COC(=O)Nc1nc2ccc(Oc3ccc(NC(=O)Nc4cc(C(F)(F)F)ccc4F)cc3)cc2s1.Cl [GW693917A],71
11,COc1cc(C)c(N(C)C(=O)CN(C)C)cc1Nc1nc(Nc2cccc(F)c2C(N)=O)c2cc[nH]c2n1 [GSK2219385],100
12,COc1cc(N2CCN(C(C)C)CC2)ccc1Nc1nc(Nc2ccc(F)cc2C(=O)NC[C@@H](O)CO)c2cc[nH]c2n1 [GSK1392956A],96
13,CC(C)COC(=O)c1ccc2c(c1)/C(=C/Nc1ccc(S(N)(=O)=O)cc1)C(=O)N2 [GW416981X],87
14,Cl.c1ccc(Cc2nc3ccc(Nc4ncnc5ccccc45)cc3[nH]2)cc1 [GR269666A],100
15,CCn1c(-c2nonc2N)nc2c(C#CC(C)(C)O)nc(OCCNC)cc21.Cl [GSK949675],57
16,COc1cc2ncn(-c3cc(O[C@H](C)c4ccccc4Cl)c(C(N)=O)s3)c2cc1OC [GSK237701A],7.5
17,COc1cccc(-n2ncc3c(N/N=C/c4ccncc4)ncnc32)c1 [GW784752X],100
18,C[C@@H](Oc1cc(-n2cnc3ccc(OC4CCN(C)CC4)cc32)sc1C(N)=O)c1ccccc1Cl [GSK579289A],36
19,Cl.O=C(Nc1ccc(Oc2ccc3[nH]c(NC(=O)c4ccccc4)nc3c2)cc1)Nc1cc(C(F)(F)F)ccc1F [GW709042A],99
20,C/C(Nc1ccc(S(N)(=O)=O)cc1)=C1/C(=O)Nc2ccccc21 [GW335962X],100
